# Screening data (PubChem)
# BJeLR lethal: MLPCN primary cell-based screen for lethality selective to Ras in HRASV12 cells; inhibition, % (concentration not given with the values); 0.17% of 300,000 active; BJeLR (HRASV12) viability, CellTiter-Glo ATP luminescence, 48 h; AID 1554, 2009; in the data active = inhibition above about 50%; inconclusive = no clear call, values can overlap the other calls
# BoNT-F LC inh: BoNT/F light chain protease inhibitors, primary screen, biochemical, flow cytometry, MLPCN library | 0.22% of 360,000 active | Botulinum neurotoxin type F light chain protease (Clostridium botulinum) | Multiplex microsphere protease cleavage assay | AID 588497, 2011 | inhibition, % at 10 µM; in the data active = inhibition above about 35%, passing the limit was not always enough; inconclusive = no clear call, values can overlap the other calls
# Autofluor counter: flagged as autofluorescent in microsphere protease counterscreen | compound autofluorescence counterscreen, microsphere flow cytometry; stronger effect = higher value | 3.1% of 360,000 active | fluorescence intensity (concentration not given with the values) | AID 624483; in the data active = fluorescence intensity above about 16000; inconclusive = no clear call, values can overlap the other calls
# BoNT A protease: BoNT/A light chain protease inhibitors, primary screen, biochemical, flow cytometry, MLPCN library; Botulinum neurotoxin type A light chain protease (Clostridium botulinum A str. ATCC 3502); multiplex microsphere protease substrate cleavage; inhibition, % at 10 µM; 0.17% of 360,000 active; AID 588499, 2011
# Anthrax LF prot: Bacillus anthracis LF protease inhibitors, primary screen, biochemical, multiplex microsphere, MLPCN library. Lethal factor (Bacillus anthracis), P15917. 0.12% of 360,000 active. AID 588501, 2011. multiplex microsphere protease cleavage assay. inhibition, % at 10 µM
# Target sequence (P15917 whole entry, looked up): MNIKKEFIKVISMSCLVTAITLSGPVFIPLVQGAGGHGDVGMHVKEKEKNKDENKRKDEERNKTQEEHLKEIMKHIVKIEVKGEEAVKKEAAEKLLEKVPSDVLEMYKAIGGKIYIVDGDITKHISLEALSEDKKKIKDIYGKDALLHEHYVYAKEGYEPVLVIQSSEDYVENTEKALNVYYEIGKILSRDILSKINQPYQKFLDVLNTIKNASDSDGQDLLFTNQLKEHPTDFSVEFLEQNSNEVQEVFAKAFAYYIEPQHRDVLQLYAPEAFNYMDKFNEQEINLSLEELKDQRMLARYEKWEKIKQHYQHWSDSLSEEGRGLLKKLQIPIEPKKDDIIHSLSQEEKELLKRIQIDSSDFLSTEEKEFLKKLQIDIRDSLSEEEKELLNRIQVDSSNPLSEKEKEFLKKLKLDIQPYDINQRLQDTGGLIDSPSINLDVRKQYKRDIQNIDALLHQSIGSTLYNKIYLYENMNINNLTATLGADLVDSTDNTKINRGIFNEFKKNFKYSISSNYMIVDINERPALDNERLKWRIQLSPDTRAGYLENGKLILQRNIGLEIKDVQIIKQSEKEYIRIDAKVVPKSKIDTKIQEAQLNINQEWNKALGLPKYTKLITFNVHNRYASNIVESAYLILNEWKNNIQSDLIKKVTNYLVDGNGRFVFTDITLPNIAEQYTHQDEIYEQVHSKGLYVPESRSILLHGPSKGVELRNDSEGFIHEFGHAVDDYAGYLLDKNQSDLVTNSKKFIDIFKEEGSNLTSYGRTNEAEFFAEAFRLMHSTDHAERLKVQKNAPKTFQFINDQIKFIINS
# SARS 3CLpro inh: SARS-CoV 3CLpro protease inhibitors, primary screen, biochemical, quenched FRET; Replicase polyprotein 1ab (Severe acute respiratory syndrome coronavirus), P0C6X7; recombinant SARS-CoV 3CLpro, quenched FRET peptide cleavage; inhibition, % at 6 µM; 0.14% of 290,000 active; AID 1706, 2009; in the data active = inhibition above about 12%
# Hits are given with their value; – = inactive; ? = inconclusive; · = not tested or not shown. Shown are actives, neighbours in structure and some others; about 3.6% of the full set was active somewhere. Cut-off read from the data, not from the text of the source, unless noted: active = inhibition above about 30%; inconclusive = no clear call, values can overlap the other calls; inactive = below that.
SMILES,BJeLR lethal,BoNT-F LC inh,Autofluor counter,BoNT A protease,Anthrax LF prot,SARS 3CLpro inh
CCCCN(CCCC)S(=O)(=O)c1ccc2oc(C(=O)N3CCOCC3)c(C)c2c1,–,–,24116,–,–,–
CCCN1C(=O)c2ccc(C(=O)NCc3ccco3)cc2C1=O,–,–,23188,?,–,–
C=C1C(=O)C=C2CN(C(=O)c3ccccc3)[C@@](Cc3ccc(F)cc3)(C(=O)OC)[C@@H]12,107,–,–,–,–,–
FC(F)Sc1ccc(Nc2ncnc3nc[nH]c23)cc1,–,–,23588,?,–,–
NC(=S)Nc1cccc2cc3ccccc3cc12,–,–,?,–,–,–
O=c1c(Cl)c(N2CCCCC2)cnn1-c1nc2ccccc2[nH]1,–,–,–,–,–,–
CN(C)c1ccc(CN(C(=O)c2cc3ccccc3oc2=O)C2CCS(=O)(=O)C2)cc1 (stereo unspecified),–,–,–,–,–,–
COCCCNC(=O)COc1cc2c(c3oc(=O)c(C)c(C)c13)CCC(C)(C)O2,–,–,–,–,–,–
Cc1cc(C)c(S(C)(=O)=O)c(N(C)N)n1,–,–,–,–,–,–
COc1ccncc1-c1ccccc1C1=CC(=O)CC(C)(C)C1=O,·,–,–,–,–,·
O=C(COc1ccc(Br)cc1Cl)NC1CCN(Cc2ccccc2)CC1,–,–,–,–,–,–
COc1ccc(-c2nnn(CC(=O)N(CC(=O)NCCC(C)C)Cc3cccs3)n2)cc1OC,–,–,16733,?,–,–
CCc1cccc(N=c2c([N+](=O)[O-])nn(-c3ccc(Cl)cc3)n2O)c1,–,–,22799,–,–,–
COc1cc(NC(=O)c2c(F)c(F)c(F)c(F)c2F)c(OC)cc1Cl,–,–,21733,–,–,–
COc1ccc(OCCn2cc(/C(N)=N/O)c3ccccc32)cc1,–,–,–,–,–,–
CSc1c(C#N)c(N)c(C#N)c2c1COC(C)(C)C2,–,–,21535,–,–,–
Cc1ccc(C)c(N(C(=O)Cn2nnc(-c3cccs3)n2)C(C(=O)NC2CCCC2)c2ccncc2)c1 (stereo unspecified),–,–,24211,–,–,–
O/N=C1\CCCc2oc3c(c21)CCCC3,–,–,19892,–,–,–
CCN(CC)S(=O)(=O)c1ccc(S(=O)(=O)NCc2cccs2)cc1,–,–,–,–,–,–
CCOC(=O)c1c[nH]c2c3c(ccc2c1=O)CCCC3,–,–,21559,–,–,–
CCC(=O)N1CCC1(C)C(=O)Nc1ccc2nc(C)ccc2c1 (stereo unspecified),·,–,–,–,–,·
Cn1c(=O)oc2cc(S(=O)(=O)Nc3ccc4c(c3)OCCO4)ccc21,–,–,21945,?,–,–
Oc1c(Cl)cc(Cl)cc1CNc1ccc(Br)cn1,–,–,–,–,–,–
CC(=NNC(=S)N1CC2CCC(CC2)C1)c1nccs1,·,–,–,–,–,·
CCOC(=O)c1c(C)n(CC(COC(C)=O)OC(C)=O)c2ccc(OC(C)=O)cc12 (stereo unspecified),–,–,16360,–,–,–
SMILES,BJeLR lethal,BoNT-F LC inh,Autofluor counter,BoNT A protease,Anthrax LF prot,SARS 3CLpro inh
Cc1ccc(OCC(=O)N2CCCCC2)c(Br)c1,–,–,17161,–,–,–
CCN(CC)c1ccc(-c2nn3c(-c4cccnc4)nnc3s2)cc1,–,–,–,–,–,–
COc1ccc(CN2CC(C(=O)NCCc3ccc(C)cc3)CC2=O)cc1 (stereo unspecified),–,–,20337,–,–,–
NC(=O)c1cnn2c(C(F)(F)F)cc(-c3ccccc3)nc12,–,–,–,–,–,–
COc1cccc(NC(=O)c2cnsn2)c1,–,–,17160,–,–,–
O=C(Nc1nc(-c2ccc(Br)cc2)cs1)c1cccnc1,–,–,–,–,–,–
CC(c1ccccc1)N1CCn2c(nc3cc(NC(=O)NC4CCCCC4)ccc32)C1 (stereo unspecified),–,–,19391,–,–,–
CCCn1c(SC(C)C(=O)O)nc2ccccc21 (stereo unspecified),–,–,21928,–,–,–
O=c1cnnc(SCCc2ccccc2)[nH]1,–,–,23384,–,–,–
